From PubChem BioAssay
Calls of active or inactive are those of the source. Unless noted, how the calls were made is not given here.

Key:
[1] = test system: XIP peptide (Xip251-270) binding; assay: small-molecule binders of XIP peptide, primary screen, biochemical, small-molecule microarray, fluorescence 635/667 nm, 0.1 µg/mL protein (AID 1182); settings: fluorescent protein binding, 635 nm, higher = more signal, called active from +8 up or from −8 down
XIP peptide (Xip251-270) = assay: small-molecule binders of XIP peptide, primary screen, biochemical, small-molecule microarray, fluorescence 635/667 nm, 0.5 µg/mL protein (AID 1183); settings: small-molecule microarray binding, fluorescence 635 nm; higher = more signal
[2] = Plasmodium falciparum growth inhibition, primary screen, strain 3D7, DAPI fluorescence, 100 nL (AID 1184);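 further: parasites grown inside human red blood cells in medium with human serum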; settings: P. falciparum 3D7 growth, 3 d, higher = more signal
[3] = biological target: Homeobox protein Hox-A13 (Mus musculus) (UniProt Q62424); assay: inhibitors of HoxA13-DNA binding, primary screen, biochemical, fluorescence polarization, labeled oligonucleotide (AID 1185); settings: 15 min, higher = more signal, called active from +8 up or from −8 down
[4] = inhibitors of hydroxyurea-induced Chk1 phosphorylation, primary screen, imaging, HeLa, phospho-Chk1 antibody, percent positive cells (AID 1186); settings: hydroxyurea-induced phospho-Chk1 immunofluorescence imaging, higher = more signal
[5] = inhibitors of hydroxyurea-induced Chk1 phosphorylation, primary screen, imaging, HeLa, phospho-Chk1 nuclear intensity (AID 1187); settings: hydroxyurea-induced phospho-Chk1 immunofluorescence imaging, higher = more signal

Sequence of Homeobox protein Hox-A13 (Mus musculus) (Q62424 whole entry, looked up): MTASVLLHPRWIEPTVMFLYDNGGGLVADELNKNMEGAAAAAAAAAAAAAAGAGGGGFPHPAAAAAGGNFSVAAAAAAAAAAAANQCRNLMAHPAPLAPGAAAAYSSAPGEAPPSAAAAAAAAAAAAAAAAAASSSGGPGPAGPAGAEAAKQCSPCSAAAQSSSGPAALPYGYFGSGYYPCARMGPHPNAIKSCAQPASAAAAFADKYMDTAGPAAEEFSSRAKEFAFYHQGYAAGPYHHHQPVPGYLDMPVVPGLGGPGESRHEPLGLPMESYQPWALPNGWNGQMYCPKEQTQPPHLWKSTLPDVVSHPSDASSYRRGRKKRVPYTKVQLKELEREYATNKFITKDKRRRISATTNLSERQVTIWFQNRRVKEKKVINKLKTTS

SMILES	composite z-score [1]	composite z-score (XIP peptide (Xip251-270))	z-score [2]	z-score [3]	z-score [4]	z-score [5]
C=CCN1C(=O)[C@@]2(O[C@@H](CCO)[C@H]([Si](C)(C)c3ccc(OC)cc3)[C@H]2C)c2cc(N3CCCCC3=O)ccc21	0.561 (inactive)	0.625	-2.42	-6.02 (inactive)	-1.22 (inactive)	-0.485 (inactive)
C[C@H]1C2[C@H](Cc3ccccc3)NC(=O)[C@]23C(=O)N[C@@H](Cc2ccccc2)C(=O)N2CCC[C@H]2C(=O)NC/C=C/CC/C=C/C3[C@@H]2O[C@]12C (stereo partly specified)	0.182 (inactive)	0.457	-2.99	-7.13 (inactive)	-0.234 (inactive)	-0.437 (inactive)
O=C1C2C=CC(C(O)C3CC=CCC3)N(Nc3ccc([N+](=O)[O-])cc3)C2C(=O)N1c1ccccc1 (stereo unspecified)	0.524 (inactive)	0.545	-0.627	-3.86 (inactive)	0.691 (inactive)	-0.101 (inactive)
CS(=O)(=O)CCOC(=O)C1=CC(CCCO)=CC(C2CC2)N(Cc2sc3ccccc3c2Cl)C=C1C(=O)OCCS(C)(=O)=O (stereo unspecified)	1.05 (inactive)	0.257	-3.02	-4.7 (inactive)	-0.207 (inactive)	-0.0474 (inactive)
COc1ccc(C(=O)Nc2ccc(CN3C(=O)[C@@]4(O[C@@H](CC(=O)N(CCO)Cc5ccccc5)[C@H]([Si](C)(C)c5ccc(OC)cc5)[C@H]4C)c4ccccc43)cc2)cc1	1.96 (inactive)	0.622	-0.992	-1.31 (inactive)	-0.543 (inactive)	-0.262 (inactive)
C=CCNC(=O)[C@@H]1[C@H]2C(=O)O[C@H](c3ccccc3)[C@H](c3ccccc3)N2[C@H](c2ccc(OCCO)cc2)[C@@]12C(=O)Nc1ccc(C#CCNC(N)=O)cc12	2.5 (inactive)	0.561	0.175	-3.63 (inactive)	0.286 (inactive)	0.0132 (inactive)
CC(CO)N1C(=O)[C@@H]2[C@H]3C(=O)OCC=C[C@H]3OC23C=CCN(c2ccc4ccccc4c2)C(=O)[C@@H]13 (stereo partly specified)	-0.0975 (inactive)	0.547	0.48	-4.49 (inactive)	-0.233 (inactive)	0.0823 (inactive)
COc1ccc(CCNC(=O)[C@@H]2c3ccccc3C(=O)N(C(C)C)[C@H]2c2ccc(CO)cc2)cc1	-0.343 (inactive)	-0.898	1.13	-2.13 (inactive)	-0.182 (inactive)	-0.238 (inactive)
C=C(CCCC)C(=O)CC[C@@H](OC(C)=O)c1ccc(OCCO)cc1	0.386 (inactive)	0.607	-2.07	-5.09 (inactive)	-0.266 (inactive)	-0.266 (inactive)
O=C(CS)NCCCCCCNC(=O)[C@H]1C[C@H]2C(=O)NCC(=O)N2[C@H]1c1cccc(OCCO)c1	0.419 (inactive)	0.702	-1.34	-2.25 (inactive)	-0.321 (inactive)	-0.529 (inactive)
COC(=O)[C@@]1(Cc2ccc(F)cc2)[C@H]2c3cc(C(=O)N4CCCC4)n(Cc4ccc(C(F)(F)F)nc4)c3C[C@H]2CN1C(=O)c1ccccc1	0.216 (inactive)	0.602	-0.532	-3.29 (inactive)	0.278 (inactive)	0.554 (inactive)
COC(=O)[C@@]1(Cc2ccc(F)cc2)[C@H]2c3cc(C(=O)N4CCCC4)n(CCc4c[nH]c5cc(F)ccc45)c3C[C@H]2CN1C(=O)c1ccccc1	0.0421 (inactive)	0.684	-1.4	-2.5 (inactive)	-0.332 (inactive)	-0.589 (inactive)
CCCCC(=C=CC[C@H](O)c1cccc(OCCO)c1)C[C@H](O)c1cc(Cl)cc(Cl)c1O	0.878 (inactive)	0.592	-1.16	-4.28 (inactive)	-0.755 (inactive)	0.0773 (inactive)
CC(=O)NCCCC[C@@H]1NC(=O)[C@H]2C[C@@H](C(=O)NCCCCCN)[C@@H](c3ccc(O)cc3)N2C1=O	0.222 (inactive)	0.562	0.0481	-2.29 (inactive)	0.32 (inactive)	-0.163 (inactive)
CO[C@H]1O[C@H](CO)[C@@H](OC(=O)CCc2ccccc2)[C@@H]2OC(=O)[C@@H](Cc3ccc4ccccc4c3)C/C=C/C[C@H](Cc3ccc4ccccc4c3)C(=O)O[C@@H]12	0.204 (inactive)	0.448	-2.13	-4.15 (inactive)	-0.267 (inactive)	-0.343 (inactive)
C=C(CCCC)C(=O)CC[C@H](OC(=O)c1ccccc1-c1ccccc1C(=O)O)c1cccc(OCCO)c1	-0.459 (inactive)	0.614	-2.65	-6.4 (inactive)	1.01 (inactive)	0.182 (inactive)
COC(=O)[C@@]1(Cc2ccc(F)cc2)[C@H]2c3cc(C(=O)N(C)C)n(Cc4ccc(C(F)(F)F)nc4)c3C[C@H]2CN1C(=O)c1ccccc1	0.338 (inactive)	0.64	-1.68	-3.87 (inactive)	0.93 (inactive)	0.563 (inactive)
C=CC[C@H](O)c1ccc(O)c2ccccc12	0.0693 (inactive)	0.512	-1.36	-2.1 (inactive)	0.835 (inactive)	1.01 (inactive)
COC(=O)[C@@]1(Cc2ccc(F)cc2)[C@H]2c3cc(C(=O)N(C)C)n(Cc4cccc5ccccc45)c3C[C@H]2CN1C(=O)c1ccccc1	0.0361 (inactive)	0.891	-1.51	-4.81 (inactive)	0.406 (inactive)	0.252 (inactive)
Cc1ccc(S[C@]2(C(=O)NC(C)C)CC(=O)N(Cc3ccccc3)[C@@H]2c2ccc(CO)cc2)cc1	1.13 (inactive)	0.123	0.14	-1.54 (inactive)	-0.412 (inactive)	-0.32 (inactive)
COCCCNC(=O)[C@]1(Cc2ccccc2CN=[N+]=[N-])N=C(c2ccc(OCCCO)cc2)O[C@@H]1c1ccccc1N=[N+]=[N-]	0.228 (inactive)	-0.184	-2.03	-0.994 (inactive)	-0.364 (inactive)	-0.601 (inactive)
O=C1NC(=O)C2C1C=CC(C(O)c1ccc(F)cc1)N2Nc1ccc(Cl)cc1Cl (stereo unspecified)	-0.138 (inactive)	-0.258	-0.525	-5.48 (inactive)	-0.142 (inactive)	0.116 (inactive)
C=CCOC(=O)[C@H]1[C@@H]2C(=O)O[C@@H](c3ccccc3)[C@@H](c3ccccc3)N2[C@@H](c2ccc(OCCOC(=O)[C@H]3C[C@H]4C(=O)NCC(=O)N4[C@H]3c3cccc(OCCO)c3)cc2)[C@]12C(=O)Nc1ccc(I)cc12	0.585 (inactive)	0.649	-1.8	0.871 (inactive)	-1.38 (inactive)	-1.12 (inactive)
Cc1ccc(S[C@]2(C(=O)NCc3ccccc3)CC(=O)N(Cc3ccccc3Cl)[C@@H]2c2ccc(CO)cc2)cc1	1.65 (inactive)	0.825	-1.2	-2.65 (inactive)	0.172 (inactive)	0.622 (inactive)
CC(C)(C)OC(=O)N1[C@@H](C=C(Br)Br)COC1(C)C	5.39 (inactive)	-0.0146	0.438	-0.337 (inactive)	-0.35 (inactive)	-0.129 (inactive)
COC(=O)[C@@]1(Cc2ccc(F)cc2)[C@H]2c3cc(C(=O)N4CCCC4)n(Cc4ccc(OC(F)(F)F)cc4)c3C[C@H]2CN1C(=O)c1ccccc1	0.124 (inactive)	0.267	0.096	-3.8 (inactive)	1.06 (inactive)	0.639 (inactive)
